Several values for one entry are separate records, joined by “and”; a condition that tells them apart may be missing. Equal values may be shown once. About 79,000 compounds went through this panel and 15% of them were active in at least one assay; those are over-represented in the sample as a whole. Rule as the data show it: active = growth inhibition above about 70%; inactive = the rest.
Tests used:
[1] = NCI Yeast Anticancer Drug Screen. Data for the rad50 strain (AID 155);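 also: 0% = growth of vehicle-only cultures of the same strain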; details: S. cerevisiae rad50 strain growth inhibition; at 50.0 µM; stronger effect = higher value
In short: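 A DNA repair-deficient yeast mutant serves as the test organism; compound-induced growth inhibition is calculated against vehicle-treated cells.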

[2] = NCI Yeast Anticancer Drug Screen. Data for the mec2-1 strain (AID 157); details: S. cerevisiae mec2-1 strain, at 50.0 µM, stronger effect = higher value
In short: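 Cells of the genetically defined mec2-1 yeast strain are incubated with test compound. Inhibition of growth is calculated against vehicle-treated controls.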

[3] = NCI Yeast Anticancer Drug Screen. Data for the sgs1 mgt1 strain (AID 161);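 also: 0% = growth of cultures given vehicle only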; details: S. cerevisiae sgs1 mgt1 strain, at 50.0 µM, stronger effect = higher value
In short: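 Test agents were incubated with a DNA-repair-mutant yeast strain. Growth was then read and compared against vehicle-treated controls.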

[4] = NCI Yeast Anticancer Drug Screen. Data for the cln2 rad14 strain (AID 165);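 also: 0% = growth equal to vehicle treated cultures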; details: S. cerevisiae cln2 rad14 strain, at 50.0 µM, stronger effect = higher value
In short: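 The screen exposed genetically defined yeast (cln2 rad14) to test compounds and scored growth inhibition relative to vehicle-treated controls.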

[5] = NCI Yeast Anticancer Drug Screen. Data for the bub3 strain (AID 167); details: S. cerevisiae bub3 mutant strain, at 50.0 µM, stronger effect = higher value
In short: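 Inhibition values come from growth of compound-treated mutant yeast normalised to vehicle-treated controls.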

[6] = NCI Yeast Anticancer Drug Screen. Data for the mlh1 rad18 strain (AID 175); details: S. cerevisiae mlh1 rad18 strain growth inhibition; at 50.0 µM; stronger effect = higher value
In short: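 Compound-treated yeast growth, normalised to vehicle controls. Strain bears defined DNA repair mutations.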

Measured: growth inhibition

COC1C(O)C(C)OC(O[C@@H]2C[C@H]3CC[C@@H]4[C@H](CC[C@]5(C)[C@@H](C6=CC(=O)OC6)CC[C@]45O)[C@@]3(C)[C@H](O)C2)C1O (stereo not given in full)
inactive: [1] 1.4% | [2] -12.5% | [3] -3.55% | [4] -6.35% | [5] 1% | [6] 3.8%

O.O=S(=O)(O)O.[Co+3].[NH2-].[NH2-].[NH2-].[NH2-].[OH-]
inactive: [1] 31.2% | [2] 10.7% | [3] 8.6% | [4] 29.2% | [5] 12.4% | [6] 21.5%

CC1=NN(c2cccc(S(=O)(=O)O)c2)C(=O)C1N=Nc1cc(Cl)cc(S(=O)(=O)O)c1O.O.[Cr] (stereo not given)
inactive: [1] -19.4% | [2] -25.1% | [3] 3.1% | [4] -0.7% | [5] 8.35% | [6] 9.35%

ClCCCBr
inactive: [1] 29.2% | [2] -7.35% | [3] -10.8% | [4] 13.3% | [5] 24.4% | [6] 21.9%

C[N+](C)(C)Cc1cccc([N+](=O)[O-])c1
inactive: [1] -47.9% | [2] -5.5% | [3] -3.8% | [4] -40.7% | [5] -4% | [6] 13.2%

O=C(Nc1ccccc1Cl)OCC(Cl)(Cl)Cl
inactive: [1] -15.3% | [2] 2% | [3] 16.1% | [4] -19.9% | [5] 19.8% | [6] -11.2%

COC1=CC2C3Cc4c(-c5cc(OC)c(O)c6c5CC5C7C=C(OC)C(=O)CC67CCN5C)cc(OC)c(O)c4C2(CCN3C)CC1=O (stereo not given)
inactive: [1] -2.7% and -3.05% | [2] 1.25% and 2.55% | [3] -2.75% and -13.1% | [4] 0.25% and -10.2% | [5] -2.45% and -0.65% | [6] 3.7% and 12.1%

CC1CN1c1nc(N2CC2C)nc(N2CC2C)n1 (stereo not given)
inactive: [1] -6.8% | [2] 13.6% | [3] -2.65% | [4] -1.85% | [5] -19.2% | [6] -11.1%

CC(=O)CC(C)=O.[Cl][Sb]1([Cl])[CH2]CC[CH2]1
inactive: [1] -22.4% | [2] -11.8% | [3] -17.1% | [4] -0.75% | [5] 1.25% | [6] 5.55%

COC(=O)C1=NNC2(c3ccccc3Sc3ccccc32)C1C(=O)OC (stereo not given)
inactive: [1] -8.95% | [2] -8.25% | [3] -12.5% | [4] 25.5% | [5] -18.9% | [6] -11.8%

[Be]=[Se]
inactive: [1] -21.1% | [2] -0.4% | [3] -2.9% | [4] 2.1% | [5] -11.4% | [6] 29.7%

CC(=O)N1CCCN(C)/C1=N/[N+](=O)[O-]
inactive: [1] -20.1% | [2] -14.8% | [3] -6.7% | [4] -10.9% | [5] -15.4% | [6] -13.9%

C(=C/P(c1ccccc1)c1ccccc1)/P(c1ccccc1)c1ccccc1
inactive: [1] 4.05% | [2] 8.95% | [3] 1.9% | [4] -18.4% | [5] 2.75% | [6] 2.7%

CC([NH-])C[NH-].[NH2-].[NH2-].[Pt+4] (stereo not given)
inactive: [1] 17.1% | [2] -5.65% | [3] -10.3% | [4] -6.25% | [5] 5.8% | [6] -12.3%

C=CCn1cc2c3c(cccc31)C1CC(C)CN(C)C1C2 (stereo not given)
inactive: [1] 34.5% | [2] 36% | [3] 25% | [4] 39.9% | [5] 33.6% | [6] 28.9%

CC(C)CNP(=S)(NCC(C)C)c1ccccc1
inactive: [1] 4.5% | [2] 12.9% | [3] 6.7% | [4] 5.55% | [5] 18.9% | [6] 21.3%

CCN1C2CCC1CC(=O)C2
inactive: [1] 0.95% | [2] 5.9% | [3] -5.7% | [4] -11.9% | [5] -14.2% | [6] 7.85%

C/C=C1/CC(C)C(C)(O)C(=O)OCC2CCN3CCC(OC1=O)C23 (stereo not given)
inactive: [1] 13.5% | [2] -1.75% | [3] 6.8% | [4] 8.05% | [5] 23.1% | [6] 18.4%

CC1=CC(=O)NP(=O)(Oc2ccc(C)cc2)N1 (stereo not given)
inactive: [1] -7.7% | [2] 16.1% | [3] -4.65% | [4] -0.75% | [5] -25.3% | [6] -4.4%

O=C([O-])CC(=O)[O-].[Cu+2].[OH3+].[OH3+]
inactive: [1] 24.9% | [2] 11.2% | [3] 12.2% | [4] -19.6% | [5] -9.35% | [6] 6.1%

Source: PubChem BioAssay (NCI)
